“And” between values parts separate entries of the source, which are not always exact repeats. Equal values may be shown once. The campaign covered roughly 5,500 compounds. About 2,000 (36%) were called active. About 18% were inconclusive and are not listed. No stated cut-off is given here; in the data, active means normalized growth mostly below about 0.91 (no sharp cut-off); inconclusive means no clear call, values can overlap the other calls; inactive means mostly above about 0.92. Some of the results follow.
Test: chemical genetic growth profiling, strain panel (AID 1159580);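 further: tested at 20 µM; growth read once vehicle control cultures reached saturation at 30 °C; 1 = growth at the plate median or of vehicle wells; lower values mean less growth of the strain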
Conditions: S. cerevisiae deletion strains, growth OD

Measured: normalized growth

CC(C)=CC1C(CO)C1(C)C (centres undefined)
inactive: locus YAL021C, strain ccr4, hits give low values 1.01 | locus YAL026C, strain drs2, hits give low values 1.03 | locus YAL030W, strain snc1, hits give low values 1.02 | locus YBL061C, strain skt5, hits give low values 1.02 | locus YBR009C, strain hhf1, hits give low values 1.03 | locus YBR021W, strain FUR4, hits give low values 1.02 | locus YBR023C, strain chs3, hits give low values 1.02 | locus YBR171W, strain sec66, hits give low values 1.03 | locus YBR229C, strain ROT2, hits give low values 1.02 | locus YBR231C, strain swc5, hits give low values 1.02 | locus YBR279W, strain paf1, hits give low values 1.02 | locus YCL011C, strain gbp2, hits give low values 1.02 | locus YCL016C, strain dcc1, hits give low values 1.02 | locus YCL029C, strain bik1, hits give low values 0.994 | locus YCL061C, strain MRC1, hits give low values 1.01 | locus YCL069W, strain vba3, hits give low values 1.01 | locus YCR088W, strain abp1, hits give low values 1.02 | locus YDL005C, strain med2, hits give low values 1.03 | locus YDL035C, strain GPR1, hits give low values 1.03 | locus YDL040C, strain nat1, hits give low values 1.02 | locus YDL074C, strain BRE1, hits give low values 1.03 | locus YDL101C, strain DUN1, hits give low values 1.03 | locus YDL185W, strain tfp1, hits give low values 0.999 | locus YDL192W, strain arf1, hits give low values 1.01 | locus YDR001C, strain nth1, hits give low values 1.01 | locus YDR069C, strain doa4, hits give low values 1.04 | locus YDR101C, strain arx1, hits give low values 1 | locus YDR137W, strain rgp1, hits give low values 1.04 | locus YDR159W, strain sac3, hits give low values 1.03 | locus YDR162C, strain NBP2, hits give low values 1.03 | locus YDR195W, strain ref2 0.992 | locus YDR297W, strain sur2, hits give low values 1.03 | locus YDR318W, strain mcm21, hits give low values 0.995 | locus YDR334W, strain swr1, hits give low values 1.02 | locus YDR335W, strain msn5, hits give low values 1.02 | locus YDR388W, hits give low values 0.999 | locus YDR392W, strain spt3, hits give low values 0.981 | locus YDR502C, strain sam2, hits give low values 0.994 | locus YEL003W, strain gim4, hits give low values 1.02 | locus YEL037C, strain rad23, hits give low values 1.02 | locus YEL061C, strain CIN8 (second series), hits give low values 1.01 | locus YEL061C, strain CIN8, hits give low values 1.01 | locus YER015W, strain faa2, hits give low values 1.02 | locus YER016W, strain bim1, hits give low values 1.02 | locus YER110C, hits give low values 1.01 | locus YER111C, strain swi4, hits give low values 1.02 | locus YER155C, strain BEM2 (second series), hits give low values 1.04 | locus YER155C, strain BEM2, hits give low values 1.01 | locus YER167W, strain BCK2, hits give low values 1.02 | locus YFR010W, strain ubp6, hits give low values 1.03 | locus YGL078C, strain dbp3, hits give low values 1 | locus YGL086W, strain mad1, hits give low values 1.01 | locus YGL167C, strain pmr1, hits give low values 1.02 | locus YGL173C, strain kem1, hits give low values 1.02 | locus YGL227W, strain vid30, hits give low values 1.02 | locus YGL240W, strain doc1, hits give low values 1.04 | locus YGL248W, strain PDE1, hits give low values 1.03 | locus YGL253W, strain hxk2, hits give low values 1.02 | locus YGR078C, strain PAC10, hits give low values 1.04 | locus YGR135W, strain pre9, hits give low values 1.01 | locus YGR252W, strain gcn5, hits give low values 0.989 | locus YHR013C, strain ard1, hits give low values 1.04 | locus YHR027C, strain rpn1, hits give low values 1.02 | locus YHR030C, strain SLT2, hits give low values 1.02 and 0.985 | locus YHR079C, strain IRE1 (second series), hits give low values 1.01 | locus YHR079C, strain IRE1, hits give low values 0.994 | locus YHR094C, strain hxt1, hits give low values 0.984 | locus YHR129C, strain ARP1, hits give low values 1.02 | locus YHR142W, strain chs7, hits give low values 1.01 | locus YHR200W, strain rpn10, hits give low values 1 | locus YIL066C, strain RNR3, hits give low values 1.04 | locus YIL073C, strain SPO22, hits give low values 1.02 | locus YIL125W, strain kgd1, hits give low values 1.01 | locus YIR030C, strain dcg1, hits give low values 1 | locus YJL092W, strain hpr5, hits give low values 1.01 | locus YJL095W, strain BCK1 (second series), hits give low values 1.02 | locus YJL095W, strain BCK1, hits give low values 1.04 and 0.986 | locus YJL115W, strain asf1, hits give low values 1.02 | locus YJL129C, strain trk1, hits give low values 1.02 | locus YJL134W, strain LCB3, hits give low values 1.02 | locus YJL154C, strain vps35, hits give low values 1 | locus YJL164C, strain tpk1, hits give low values 1.02 | locus YJL166W, strain qcr8, hits give low values 1.02 | locus YJL168C, strain set2, hits give low values 0.997 | locus YJL187C, strain SWE1 (second series), hits give low values 1.04 | locus YJL187C, strain SWE1, hits give low values 1.02 | locus YJR043C, strain POL32, hits give low values 1.04 | locus YJR066W, strain TOR1, hits give low values 0.957 | locus YKL009W, strain mrt4, hits give low values 1 | locus YKL068W, hits give low values 1.01 | locus YKL085W, strain MDH1 (second series), hits give low values 0.998 | locus YKL085W, strain MDH1, hits give low values 0.998 | locus YKL160W, strain elf1, hits give low values 1.01 | locus YKL190W, strain CNB1, hits give low values 1.02 | locus YKR001C, strain vps1, hits give low values 1.01 | locus YKR026C, strain gcn3, hits give low values 0.994 | locus YKR091W, strain srl3, hits give low values 1.02 | locus YLL001W, strain dnm1, hits give low values 1.03 | locus YLL026W, hits give low values 1.02 | locus YLL041C, strain sdh2, hits give low values 1.01 | locus YLR027C, strain aat2, hits give low values 1.02 | locus YLR039C, strain RIC1, hits give low values 1.07 | locus YLR058C, strain SHM2, hits give low values 1.02 | locus YLR102C, strain apc9, hits give low values 0.989 | locus YLR113W, strain HOG1, hits give low values 0.976 | locus YLR221C, strain rsa3, hits give low values 1.02 | locus YLR258W, strain gsy2, hits give low values 1.03 | locus YLR262C, strain YPT6 (second series), hits give low values 1.02 | locus YLR262C, strain YPT6, hits give low values 1.07 | locus YLR268W, strain sec22, hits give low values 0.999 | locus YLR320W, strain mms22, hits give low values 1.04 | locus YLR330W, strain CHS5, hits give low values 1.02 | locus YLR342W, strain FKS1 (second series), hits give low values 1.02 | locus YLR342W, strain FKS1, hits give low values 1.03 | locus YLR357W, strain rsc2, hits give low values 1.04 | locus YLR370C, strain arc18, hits give low values 1.01 | locus YLR371W, strain rom2, hits give low values 1 | locus YLR384C, strain iki3, hits give low values 0.999 | locus YLR418C, strain cdc73, hits give low values 0.99 | locus YML016C, strain PPZ1, hits give low values 1.02 | locus YML032C, strain rad52, hits give low values 0.997 | locus YML120C, strain ndi1, hits give low values 1.02 | locus YML124C, strain tub3, hits give low values 1.01 | locus YMR058W, strain fet3, hits give low values 1.01 | locus YMR078C, strain ctf18, hits give low values 0.99 | locus YMR125W, strain sto1, hits give low values 1.03 | locus YMR129W, hits give low values 1.01 | locus YMR205C, strain PFK2, hits give low values 1.04 | locus YMR223W, strain ubp8, hits give low values 1.01 | locus YMR231W, strain pep5, hits give low values 1.02 | locus YMR263W, strain SAP30, hits give low values 1.03 | locus YMR307W, strain GAS1, hits give low values 1.11 | locus YNL067W, strain RPL9B, hits give low values 1.04 | locus YNL071W, strain lat1, hits give low values 1.02 | locus YNL153C, strain GIM3, hits give low values 1.04 | locus YNL183C, strain NPR1, hits give low values 0.955 | locus YNL209W, strain ssb2, hits give low values 1.03 | locus YNL233W, strain BNI4, hits give low values 1.03 | locus YNL248C, strain rpa49, hits give low values 1.02 | locus YNL250W, strain rad50, hits give low values 0.994 | locus YNL271C, strain bni1, hits give low values 1 | locus YNL298W, strain CLA4, hits give low values 0.998 | locus YNL307C, strain MCK1, hits give low values 1.01 | locus YNL322C, strain KRE1 (second series), hits give low values 1.02 | locus YNR049C, strain mso1, hits give low values 1.03 | locus YNR052C, strain pop2, hits give low values 0.995 | locus YOL012C, strain htz1 0.795 | locus YOL147C, strain pex11, hits give low values 0.993 | locus YOR001W, strain rrp6, hits give low values 1.01 | locus YOR061W, strain CKA2, hits give low values 1.02 | locus YOR069W, strain VPS5, hits give low values 1.02 | locus YOR070C, strain gyp1, hits give low values 1.02 | locus YOR080W, strain dia2, hits give low values 1.02 | locus YOR083W, strain WHI5, hits give low values 1.01 | locus YOR106W, strain vam3, hits give low values 1.02 | locus YOR136W, strain idh2, hits give low values 0.991 | locus YOR144C, strain elg1, hits give low values 0.991 | locus YOR184W, strain ser1, hits give low values 1.01 | locus YOR231W, strain MKK1, hits give low values 0.978 | locus YOR265W, strain rbl2, hits give low values 1.02 | locus YOR270C, strain vph1, hits give low values 1.03 | locus YOR290C, strain snf2, hits give low values 0.991 | locus YOR316C, strain cot1, hits give low values 0.991 | locus YPL051W, strain arl3, hits give low values 1.01 | locus YPL078C, strain atp4, hits give low values 1.01 | locus YPL106C, strain sse1, hits give low values 1.01 | locus YPL240C, strain hsp82, hits give low values 1.03 | locus YPL241C, strain CIN2, hits give low values 1.02 | locus YPL256C, strain CLN2, hits give low values 0.97 | locus YPR119W, strain clb2, hits give low values 0.989 | locus YPR141C, strain kar3, hits give low values 1 | locus YPR163C, strain tif3, hits give low values 0.99 | locus YPR167C, strain met16, hits give low values 1.01 | strain wtn01, hits give low values 0.99

Source: PubChem BioAssay AID1159580 (chemical genetic matrix, 2015)
